For 20 compounds, gametocyte viability results are on record in the supplement of paper PMC12297408.

Where a name gives a salt, the structure may show the parent alone. Values without a mark were called inactive.

The first assay deals with Plasmodium falciparum NF54/iGP1_RE9H ulg8 stage V gametocytes. The assay can be described thus: gametocyte viability (luciferase signal relative to DMSO control) (% of DMSO control); higher = less gametocytocidal activity, active = 50 or less. To be noted: concentration: 1 µM; exposure time: 72 h. The procedure:
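Synchronous P. falciparum NF54/iGP1_RE9H ulg8 mature stage V gametocytes (day 12) were exposed to Cayman Epigenetics Screening Library compounds at 10 µM or 1 µM for 72 h at 37 °C. Viability was read as RE9H luciferase bioluminescence, normalised to DMSO plate controls (100%); 50 µM methylene blue was the positive control.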
In the case of `O=C(O)CCCc1ccccc1` [Sodium 4-Phenylbutyrate], the gametocyte viability is 90.4.

In the case of `Nc1ccccc1NC(=O)CCCCCC(=O)Nc1ccccc1`, the gametocyte viability is 88.7.

Turning to `O=C(NC[C@H](O)CN1CCc2ccccc2C1)c1cc(NC2COC2)ncn1`, the gametocyte viability was 90.

`CN1CCC(=C2c3ccccc3C=Cc3ccccc32)CC1` [Cyproheptadine (hydrochloride hydrate)]: the gametocyte viability is 88.2.

With `Clc1ccc(-c2csc(NN=C3CCCC3)n2)cc1` [CPTH2 (hydrochloride)], the gametocyte viability is 98.4.

Take `CC[C@@H]1C(=O)N(C)c2cnc(Nc3ccc(C(=O)NC4CCN(C)CC4)cc3OC)nc2N1C1CCCC1`: the gametocyte viability was 78.1.

Take `CC(C)N(CCCNC(=O)Nc1ccc(C(C)(C)C)cc1)C[C@H]1O[C@@H](n2cc(Br)c3c(N)ncnc32)[C@H](O)[C@@H]1O`: the gametocyte viability was 88.

As for `CC(=O)OCC1OC(n2cnc(N)nc2=O)C(OC(C)=O)C1OC(C)=O` (stereo not given) [2',3',5'-triacetyl-5-Azacytidine], the gametocyte viability was 87.3.

`COc1cc2c(NC3CCN(C(C)C)CC3)nc(C3CCCCC3)nc2cc1OCCCN1CCCC1`: the gametocyte viability was 77.7.

On to `COc1ccc(CCc2nc3cc(-c4c(C)noc4C)ccc3n2C[C@H](C)N2CCOCC2)cc1Cl`, for which the gametocyte viability was 78.4.

Regarding `O=C(CCCCCCC(=O)Nc1cccnc1)NO` [Pyroxamide], the gametocyte viability was 90.7.

`O=C1C(=Cc2cccnc2)C(=O)c2ccccc21`: the gametocyte viability is 79.2.

With `O=C(O)C(Cc1c[nH]c2ccccc12)N1C(=O)c2ccccc2C1=O` (stereo not given), the gametocyte viability was 86.9.

For `O=C1CCc2c(ccc3ccccc23)O1` [Splitomicin], the gametocyte viability was 86.2.

For `CNCCN1CCC(OCc2ccccc2)CC1` [MS049 (hydrochloride)], the gametocyte viability was 84.2.

Turning to `Nc1ccn([C@@H]2O[C@H](CO)[C@@H](O)C2(F)F)c(=O)n1` [Gemcitabine], the gametocyte viability was 91.5.

Regarding `Cc1cc(Nc2ccc(NC(=O)c3ccc(Nc4ccnc5ccccc45)cc3)cc2)nc(N)n1`, the gametocyte viability was 31.4 (active).

In the case of `Clc1cc2c(NC3CCCC3)nnc(-c3ccncc3)c2cc1Cl`, the gametocyte viability is 83.9.

Turning to `Nc1ncn([C@H]2C[C@H](O)[C@@H](CO)O2)c(=O)n1` [Decitabine], the gametocyte viability was 90.6.

`CS(=O)(=O)c1ccc(-c2cnc(NCc3ccco3)n3cnnc23)cc1`: the gametocyte viability was 88.5.

Still in this assay, the particulars now being: concentration: 10 µM; exposure time: 72 h.
As to `O=C(O)CCCc1ccccc1` [Sodium 4-Phenylbutyrate], the gametocyte viability was 89.2.

For `Nc1ccccc1NC(=O)CCCCCC(=O)Nc1ccccc1`, the gametocyte viability was 96.1.

For `O=C(NC[C@H](O)CN1CCc2ccccc2C1)c1cc(NC2COC2)ncn1`, the gametocyte viability was 89.1.

On to `CN1CCC(=C2c3ccccc3C=Cc3ccccc32)CC1` [Cyproheptadine (hydrochloride hydrate)], for which the gametocyte viability was 86.6.

`Clc1ccc(-c2csc(NN=C3CCCC3)n2)cc1` [CPTH2 (hydrochloride)]: the gametocyte viability was 83.9.

Regarding `CC[C@@H]1C(=O)N(C)c2cnc(Nc3ccc(C(=O)NC4CCN(C)CC4)cc3OC)nc2N1C1CCCC1`, the gametocyte viability was 16.6 (active).

Consider `CC(C)N(CCCNC(=O)Nc1ccc(C(C)(C)C)cc1)C[C@H]1O[C@@H](n2cc(Br)c3c(N)ncnc32)[C@H](O)[C@@H]1O`, for which the gametocyte viability was 49.3 (active).

On to `CC(=O)OCC1OC(n2cnc(N)nc2=O)C(OC(C)=O)C1OC(C)=O` (stereo not given) [2',3',5'-triacetyl-5-Azacytidine], for which the gametocyte viability was 85.8.

As to `COc1cc2c(NC3CCN(C(C)C)CC3)nc(C3CCCCC3)nc2cc1OCCCN1CCCC1`, the gametocyte viability was 15.4 (active).

`COc1ccc(CCc2nc3cc(-c4c(C)noc4C)ccc3n2C[C@H](C)N2CCOCC2)cc1Cl`: the gametocyte viability is 68.6.

As for `O=C(CCCCCCC(=O)Nc1cccnc1)NO` [Pyroxamide], the gametocyte viability was 63.8.

In the case of `O=C1C(=Cc2cccnc2)C(=O)c2ccccc21`, the gametocyte viability is 80.2.

For `O=C(O)C(Cc1c[nH]c2ccccc12)N1C(=O)c2ccccc2C1=O` (stereo not given), the gametocyte viability was 84.3.

With `O=C1CCc2c(ccc3ccccc23)O1` [Splitomicin], the gametocyte viability was 80.9.

`CNCCN1CCC(OCc2ccccc2)CC1` [MS049 (hydrochloride)]: the gametocyte viability is 79.7.

`Nc1ccn([C@@H]2O[C@H](CO)[C@@H](O)C2(F)F)c(=O)n1` [Gemcitabine]: the gametocyte viability is 85.8.

Regarding `Cc1cc(Nc2ccc(NC(=O)c3ccc(Nc4ccnc5ccccc45)cc3)cc2)nc(N)n1`, the gametocyte viability is 2.18 (active).

On to `Clc1cc2c(NC3CCCC3)nnc(-c3ccncc3)c2cc1Cl`, for which the gametocyte viability is 71.7.

On to `Nc1ncn([C@H]2C[C@H](O)[C@@H](CO)O2)c(=O)n1` [Decitabine], for which the gametocyte viability was 90.

For the compound `CS(=O)(=O)c1ccc(-c2cnc(NCc3ccco3)n3cnnc23)cc1`, the gametocyte viability was 91.4.
